Reference: PubChem BioAssay (NCATS)
Values joined by “and” are separate entries in the source; they are usually repeats but may differ in a detail not shown here. Equal values may be shown once. Inconclusive results are not listed. Entries that show only a call come without a potency. Active and inactive are the calls of the source. Calls follow the shape of the dose curve; as a rule, active = well fitted inhibition curve with a large enough effect; inconclusive = small, poorly fitted or top-dose-only effect; inactive = no such curve, though single readings can be large or run the other way.

biological target: Tyrosine-protein kinase Yes (Homo sapiens) (UniProt P07947); assay: qHTS for small molecule inhibitors of Yes1 kinase: Primary Screen (AID 686947); details: Yes1 kinase biochemical qHTS inhibition; series mostly up to 76.9 µM; also: nearly all actives have a fitted effect of over 60% in size
Description: The Src family of non-receptor protein tyrosine kinases contains nine members, including Yes1, Src, Fyn, Lyn, and […]. These kinases have important roles in a variety of cellular functions, such as cell proliferation, survival, and differentiation. Src, the most well characterized member of this family, has been previously identified as a proto-oncogene. […] In melanoma, it has been shown that Yes1, and not other family members, such as Src, is functionally involved in the malignant phenotype. Additionally, a recent study examining the downregulation of Yes1 by shRNA found significant effects on cell survival/growth for basal-like and Her2-positive breast cancers. Despite the potential for Yes1 to be a target for the above-described cancers, there are very few reports on the identification of potent and selective inhibitors of Yes1 kinase. Antagonists of Yes1 would further elucidate Yes1 biology and help to confirm whether Yes1 is a viable target for therapeutic intervention in a variety of cancers.
A compound that inhibits Yes1 could be important for the treatment of various cancers in which Yes1 is highly expressed and can also be used as a tool compound to help further elucidate Yes1 biology. To that end, we have developed a sensitive HTS biochemical assay for Yes1 activity. This assay was screened against several small compound libraries to look for modulators of activity. Inhibition is the desired output for this assay.
NIH Molecular Libraries Probe Production Centers Network [MLPCN]
NIH Chemical Genomics Center [NCGC]
Two micoliter of Yes1 enzyme (columns 1-2, 5-48; Millipore, Billerica, MA) are dispensed into Greiner, white solid-bottom 1536-well assay plates; columns 3 and 4 receive buffer without Yes1 as a control for maximum inhibition. Compounds (23 nL) are then transferred via Kalypsys pin tool equipped with 1536-pin array (10 nL slotted pins, V&P Scientific, San Diego, CA). […] Following addition of compound and a 20 minute incubation, 1 uL of substrate (ATP and poly-E4Y from Sigma-Aldrich, St. Louis, MO) is added, and the biochemical reaction is allowed to progress for 60 minutes at room temperature. The production of ADP is then quantified by the ADP-Glo Kit (Promega, Madison, WI). First, 2 uL of the first kit reagent is added, and the reaction is incubated for 45 minutes; then, 4 uL of the second kit reagent are added and the reaction is incubated for 30 minutes at which time the luminescence is read on a Viewlux plate reader (Perkin-Elmer, Waltham, MA). The final concentration of reagents in the reaction are 4 nM Yes1, 0.1 mM ATP, 100 uM EGTA, 10 mM MgCl2, 0.3 mg/mL poly(E4Y), 50 mM Tris pH 7.5, 1 mM DTT, 150 mM NaCl, 0.01% Brij-35, and 5% glycerol. Data are normalized to DMSO-treated control columns with (maximum signal) and without (minimum signal) enzyme.
Potency is read from the fitted curve at half-maximal effect.

Chain of Tyrosine-protein kinase Yes (Homo sapiens) (P07947 whole entry, looked up): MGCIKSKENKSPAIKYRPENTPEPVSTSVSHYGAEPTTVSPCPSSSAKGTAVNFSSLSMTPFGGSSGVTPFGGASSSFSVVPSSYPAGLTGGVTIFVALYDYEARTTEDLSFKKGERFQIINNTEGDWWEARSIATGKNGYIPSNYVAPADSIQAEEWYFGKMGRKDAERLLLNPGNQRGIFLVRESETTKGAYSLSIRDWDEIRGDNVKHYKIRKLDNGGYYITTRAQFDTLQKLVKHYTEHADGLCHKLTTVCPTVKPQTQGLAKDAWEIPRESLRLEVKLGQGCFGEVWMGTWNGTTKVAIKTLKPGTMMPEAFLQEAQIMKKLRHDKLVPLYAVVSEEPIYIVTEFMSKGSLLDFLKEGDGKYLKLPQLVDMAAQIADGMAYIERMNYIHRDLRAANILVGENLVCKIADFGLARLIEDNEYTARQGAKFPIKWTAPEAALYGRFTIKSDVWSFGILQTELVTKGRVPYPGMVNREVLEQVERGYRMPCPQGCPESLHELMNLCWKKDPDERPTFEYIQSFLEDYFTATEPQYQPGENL

Row | SMILES | Potency
1 | COc1ccc2c(c1)CC[C@@H](CN(C)CC(=O)O)[C@H]2c1ccccc1 | inactive
2 | C#Cc1cccc(Nc2ncnc3cc(OC)c(OCCCCCCC(=O)NO)cc23)c1 | 1730 nM (active)
3 | CC(C)(O)CCc1ccc(OCc2cc(-c3cccc(OC(F)F)c3)c3ncccc3c2)cc1 | inactive
4 | C=C1C(=CC=C2CCCC3(C)[C@@H]([C@H](C)C=CC=CC(O)(CC)CC)CC[C@@H]23)C[C@@H](O)C[C@@H]1O (stereo not given in full) | inactive
5 | Fc1cc(-c2cccc3ncc(-c4cnn(C5CCNCC5)c4)nc23)cc(F)c1CN1CCOCC1 | 308 nM (active)
6 | Nc1cc(C(F)(F)F)c(-c2cc(N3CCOCC3)nc(N3CCOCC3)n2)cn1 | inactive
7 | CC[C@@H]1C(=O)N(C)c2cnc(Nc3ccc(C(=O)NC4CCC(N5CCN(CC6CC6)CC5)CC4)cc3OC)nc2N1C(C)C (stereo not given in full) | inactive
8 | Cc1[nH]c2ccccc2c1CCNCc1ccc(C=CC(=O)NO)cc1 | 13700 nM (active)
9 | Cc1cn(-c2cc(NC(=O)c3ccc(C)c(Nc4nccc(-c5cccnc5)n4)c3)cc(C(F)(F)F)c2)cn1 | inactive
10 | O=C(C=Cc1cccc(S(=O)(=O)Nc2ccccc2)c1)NO | 1.7 nM (active)
11 | Cc1ccc(C(N)=O)cc1Nc1nccc(-c2cn(C(C)C)c3cnccc23)n1 | 547 nM (active)
12 | Cc1ccc(-c2ncn(-c3ccc(Nc4nccc(-c5cccc(N6CCOCC6)c5)n4)cc3)n2)cn1 | 12200 nM (active)
13 | Cc1cn2c(-c3cn[nH]c3)cnc2c(Nc2ccc(C(=O)N3CCNCC3)cc2F)n1 | 21800 nM (active)
14 | O=C(c1ccc(Nc2nccc(-c3cc4ccccc4s3)n2)cc1)N1CCC(N2CCCC2)CC1 | 68.8 nM (active)
15 | Cc1cc(Nc2cc(NC(=O)c3c(Cl)cccc3Cl)ccn2)nc(N)n1 | 194 nM (active)
16 | CCCCc1nc2cc(C=CC(=O)NO)ccc2n1CCN(CC)CC | inactive
17 | O=C(C=Cc1c(C(=O)O)[nH]c2cc(Cl)cc(Cl)c12)Nc1ccccc1 | inactive
18 | CC(C)(C)OC(=O)Nc1ccc(-c2cc(C(=O)NCCCCCCC(=O)NO)no2)cc1 | inactive
19 | CC1(C)OC2=C(C(=O)c3ccccc3C2=O)[C@H](NCc2ccccc2)[C@H]1O | inactive
20 | CC(NCc1ccc2c(c1)nc(NC(=O)c1ccc(-c3cn[nH]c3)s1)n2CC(C)(C)O)C(C)(C)C (stereo not given) | 5.5 nM (active) and 0.2 nM (active)

Row | SMILES | Potency
21 | CC(C)(C)c1cc(C(C)(C)C)c(NC(=O)c2c[nH]c3ccccc3c2=O)cc1O | inactive
22 | C=CCn1c(=O)c2cnc(Nc3ccc(N4CCN(C)CC4)cc3)nc2n1-c1cccc(C(C)(C)O)n1 | 43.4 nM (active)
23 | COCCn1c2c([n+](Cc3cnccn3)c1C)C(=O)c1ccccc1C2=O | inactive
24 | O=C(NC1CCNCC1)c1[nH]ncc1NC(=O)c1c(Cl)cccc1Cl | inactive
25 | C=CC(=O)Nc1cccc(Oc2nc(Nc3ccc(N4CCN(C)CC4)cc3OC)ncc2Cl)c1 | 4870 nM (active)
26 | O=C(NCCS(=O)(=O)c1ccc(C(F)(F)F)cn1)c1ccc(Cl)cc1 | inactive
27 | NC(=O)c1c(OCc2c(F)cc(Br)cc2F)nsc1NC(=O)NCCCCN1CCCC1 | 1.9 nM (active)
28 | Nc1ccccc1NC(=O)c1ccc(CNC(=O)OCc2cccnc2)cc1 | 15400 nM (active)
29 | CC1(C)CCC(c2ccc(Cl)cc2)=C(CN2CCN(c3ccc(C(=O)NS(=O)(=O)c4ccc(N[C@H](CCN5CCOCC5)CSc5ccccc5)c(S(=O)(=O)C(F)(F)F)c4)cc3)CC2)C1 | 30700 nM (active)
30 | C[C@]1(CO)CN(c2cc(C(=O)Nc3ccc4c(c3)-c3c(c(C(N)=O)nn3-c3ccc(F)cc3)CC4)c(Cl)cn2)C[C@@]1(C)CO | inactive
31 | O=C(Nc1cc(C(F)(F)F)cc(C(F)(F)F)c1)c1cc(Cl)ccc1O | inactive
32 | CC(=O)Nc1sc2c(c1-c1nc3ccccc3s1)CNC2 | inactive
33 | N#CCNC(=O)c1ccc(-c2ccnc(Nc3ccc(N4CCOCC4)cc3)n2)cc1 | 972 nM (active)
34 | COc1cc(C(C)C)c2c(c1)S(=O)(=O)N(COc1cc(=O)n3cccc(OCCN4CCCCC4)c3n1)C2=O | inactive
35 | CCOc1cc2ncc(C#N)c(Nc3ccc(F)c(Cl)c3)c2cc1NC(=O)C=CCN(C)C | 43.4 nM (active)
36 | Cc1ccc(C(=O)Nc2cccc(C(F)(F)F)c2)cc1-c1ccc2nc(NCCN3CCOCC3)ncc2c1 | 7.7 nM (active)
37 | O=C(O)c1ccc2cc(-c3ccc(O)c(C45CC6CC(CC(C6)C4)C5)c3)ccc2c1 | inactive
38 | Cc1cccc(C=NNc2cc(N3CCOCC3)nc(OCCc3ccccn3)n2)c1 | inactive
39 | Nc1nc(-c2nn(Cc3ccccc3F)c3ncccc23)nc(N)c1N1CCOCC1 | inactive
40 | CC(C)C[C@H](NC(=O)CNC(=O)c1cc(Cl)ccc1Cl)B(O)O | inactive
